Here are results for 40 compounds from PubChem BioAssay (NCATS).

The structures appear in SMILES notation. Results filed as inconclusive are left out. A number with no mark means an inactive call. The source made the active and inactive calls. Calls follow the shape of the dose curve; as a rule, active = well fitted cell-killing curve with a large enough effect; inconclusive = small, poorly fitted or top-dose-only effect, or effect the other way; inactive = flat fitted curve, though single readings scatter.
% is scaled to controls: 0 for no effect and ±100 for the full control effect; potency is read from the fitted curve at half-maximal effect.

The test system of this experiment is CAOV3. Kind of experiment: Primary qHTS to identify gynecologic anti-cancer compounds using libraries of approved drugs and bioactive compounds (AID 1345084). Also: nearly all actives have a fitted effect of over 55% in size. The note with it: Gynecologic cancer cell panel viability, ATPlite luminescence, 48 h; series mostly up to 57.5 µM; activity change, negative = cytotoxicity: at the top concentration. An excerpt: National Center for Advancing Translational Sciences [NCATS] Assay Overview: Chemotherapeutic drug responses vary from cancer to cancer and from patient to patient. These variations could be caused by a number of factors including patient genomic background, tumor mutations, tumor heterogeneity, and aspects of drug treatment. Chemotherapeutic drug resistance is also a common issue and can lead to ineffective treatment and patient death. Here we have profiled the cell killing effects of thousands of compounds to characterize the responses in three gynecological cancers, identify cancer-selective compounds, and understand the diversity of responses to these compounds from pan-cancer suppressors to single cell line selective compounds. In this assay, we screened a 7,914 compound drug library that included approved drug and bioactive compounds in six ovarian, three cervical, and […] placental cancer cell lines using the ATPlite assay for cell viability. […] The cervical cancer cell lines included HeLa, Ca Ski, and C-33 A. The placental cancer cell lines included JEG-3. HEK 293T cells were used as the control cell line to determine the selectivity index. ATPlite is a luminescence based assay reliant on the conversion of a luciferase substrate to light in the presence of ATP. As a cytotoxic compound will suppress growth and decrease the number of cells, the concentration of ATP will decrease, and less light signal will be detected in the well.
Assay Protocol Summary: 1,000 cells in 4 uL of media were dispensed into white, solid bottom 1536-well plates using a Multidrop Combi (Thermo Scientific). The Assay plates were incubated for 16 hours at 37 C with 5% CO2 in assay plates, followed by the addition of 23 nL of DMSO or drug dissolved in DMSO. Each compound was assayed in five concentrations (0.092, 0.46, 2.3, 11.5, and 57.5 uM), using the automated Wako 1536 Pin Tool workstation and incubated at 37 C with 5% CO2 48 hours. 4 uL of ATPlite, the ATP monitoring reagent, was then added to the each well of the assay plates using the Multidrop Combi reagent dispenser followed by incubation for 15 minutes at room temperature. The resulting luminescence was measured using the ViewLux plate reader.
On the technique in general: In qHTS, concentration-response curves come from the screen itself.
`COc1cc(N)c(Cl)cc1C(=O)NC1CN2CCC1CC2` (stereo not given): the “activity change, negative = cytotoxicity” value was 4.05%.

In the case of `CC(C)=CCN1CC[C@@]2(C)c3cc(O)ccc3C[C@@H]1[C@@H]2C`, the “activity change, negative = cytotoxicity” value was -14.5% [at 116 µM].

Consider `O=C1NCN(c2ccccc2)C12CCN(CCCOc1ccc(F)cc1)CC2`, for which the “activity change, negative = cytotoxicity” value is -30.8%.

For `CC(C)[N+](C)(CCC(C(N)=O)(c1ccccc1)c1ccccc1)C(C)C`, the “activity change, negative = cytotoxicity” value is 2.99%.

In the case of `CNC(C)Cc1ccccc1OC` (stereo not given), the “activity change, negative = cytotoxicity” value was -0.831%.

Consider `CCc1ccc(C2CCNCC2)cc1`, for which the “activity change, negative = cytotoxicity” value is 4%.

In the case of `O=C(NC(=O)c1c(F)cccc1F)Nc1cc(Cl)c(OC(F)(F)C(F)C(F)(F)F)cc1Cl` (stereo not given), the “activity change, negative = cytotoxicity” value is -17.3%.

Take `CC[C@H]1C[C@@H]2C[C@H]3c4[nH]c5ccc(OC)cc5c4CCN(C2)[C@@H]13`: the “activity change, negative = cytotoxicity” value was -1.3% [at 116 µM].

Regarding `Cc1nc2ccccc2c(=O)n1-c1ccccc1Cl`, the “activity change, negative = cytotoxicity” value is 1.14% [at 116 µM].

As for `CN1C(=O)CN=C(c2ccccc2)c2cc([N+](=O)[O-])ccc21`, the “activity change, negative = cytotoxicity” value is 9.34%.

For `CC(Cc1ccccc1)NCCCCl` (stereo not given), the “activity change, negative = cytotoxicity” value was 14.5%.

As to `CN1C[C@@H](NS(=O)(=O)N(C)C)C[C@@H]2c3cccc4c3c(cn4C)C[C@H]21`, the “activity change, negative = cytotoxicity” value is 1.47%.

With `CC(C)(O)C(Cl)(Cl)Cl`, the “activity change, negative = cytotoxicity” value was -15.1%.

For `Cc1ccc([N+](=O)[O-])[c]2c1[O][Hg]2`, the Potency is 6.31 µM (active).

For `O=C(CCl)c1ccc(Cl)cc1Cl`, the “activity change, negative = cytotoxicity” value is 5.8%.

As for `CCC(=O)O[C@H]1CC[C@H]2[C@@H]3CCC4=CC(=O)CC[C@]4(C)[C@H]3CC[C@]12C`, the “activity change, negative = cytotoxicity” value was 1.76%.

For the compound `CCOC(=O)c1cncn1C(C)c1ccccc1` (stereo not given), the “activity change, negative = cytotoxicity” value is -11.7%.

With `CCC(=O)C(CCN(C)C)(c1ccccc1)c1ccccc1`, the “activity change, negative = cytotoxicity” value was -6.22%.

For `ClC1=C(Cl)C2(Cl)C(CBr)CC1(Cl)C2(Cl)Cl` (stereo not given), the “activity change, negative = cytotoxicity” value is -0.35%.

In the case of `COc1cc(C[C@@H](C)N)c(OC)cc1Br`, the “activity change, negative = cytotoxicity” value is -12.9% [at 116 µM].

On to `O=C(CBr)Nc1ccc(Cl)cc1C(=O)c1ccccc1F`, for which the “activity change, negative = cytotoxicity” value was 12.2%.

For `CC(C)NCC(O)c1ccc(N)c(C#N)c1` (stereo not given), the “activity change, negative = cytotoxicity” value was 8.54%.

As for `Clc1ccc(CO/N=C(\Cn2ccnc2)c2ccc(Cl)cc2Cl)c(Cl)c1`, the “activity change, negative = cytotoxicity” value was 1.75%.

As for `CCC1(CC)C(=O)NC(=O)NC1=O`, the “activity change, negative = cytotoxicity” value was 4.83%.

With `CCOC(C(=O)OCCN(C)C)(c1ccccc1)c1ccccc1`, the “activity change, negative = cytotoxicity” value is -8.46%.

For `C[C@]12CC[C@H](O)CC1=CC[C@@H]1[C@@H]2CC[C@]2(C)C(=O)CC[C@@H]12`, the Potency entry was “inactive”.

In the case of `CCc1cc(OC)c(C[C@H](C)N)cc1OC`, the “activity change, negative = cytotoxicity” value was -10.7% [at 116 µM].

With `Nc1ccc(N)cc1`, the “activity change, negative = cytotoxicity” value was 1.72%.

Take `C[N+](C)(C)CCOC(=O)C(O)(c1ccccc1)c1ccccc1`: the “activity change, negative = cytotoxicity” value is -1.28%.

`O=C1CN2CCOC2(c2ccccc2Cl)c2cc(Cl)ccc2N1` (stereo not given): the “activity change, negative = cytotoxicity” value is -5.3%.

In the case of `O=C(CCCCl)c1ccc(F)cc1`, the “activity change, negative = cytotoxicity” value is -1.8%.

As for `CNC(=O)Oc1cccc2ccccc12`, the “activity change, negative = cytotoxicity” value was 23.4%.

On to `C1CN2CCC1CC2`, for which the “activity change, negative = cytotoxicity” value is 2.65%.

Regarding `Sc1ccccc1Cl`, the “activity change, negative = cytotoxicity” value is -14.2%.

`C[C@H]1CNCCc2ccc(Cl)cc21`: the “activity change, negative = cytotoxicity” value is -10.4%.

Regarding `NC(=O)CN1CCCC1=O`, the “activity change, negative = cytotoxicity” value was 8.14%.

For `CCOC(=O)NC(C)(C)Cc1ccc(Cl)cc1`, the “activity change, negative = cytotoxicity” value is 3.84%.

`CCOC(=O)C1(c2ccccc2)CCN(CCc2ccc(N)cc2)CC1`: the “activity change, negative = cytotoxicity” value was -6.83%.

On to `CCC(OC(C)=O)C(CC(C)NC)(c1ccccc1)c1ccccc1` (stereo not given), for which the Potency was 39.8 µM (active).

For `O=C(N[C@H]1N=C(c2ccccc2F)c2cccc3c2N(CC3)C1=O)c1cc2ccccc2[nH]1`, the “activity change, negative = cytotoxicity” value was 7.19%.
